Results taken from PubChem BioAssay (EPA / NIEHS).
Calls of active or inactive are those of the source. Rule for the calls: active = hit-call score of the fitted dose curve at least 0.9, where 1 is the maximum; inactive = score below 0.9.

Columns and labels:
[1] = read-out: Plasminogen activator inhibitor-1 (PAI1), SERPINE1 (gene 5054); experiment: BSK_hDFCGF_PAI1: BioMAP Diversity Plus: hDFCGF Assay for Plasminogen activator inhibitor-1 (PAI1) Biomarker Activity (AID 2283066); conditions: primary human foreskin fibroblasts; actives raise or lower the signal
Summary of the method: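 PAI-1 levels, determined by ELISA, served as the endpoint in human foreskin fibroblast cultures exposed to compound for 24 h, with DMSO as baseline.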

[2] = read-out: Intercellular Adhesion Molecule 1 (ICAM1), ICAM1 (gene 3383); experiment: BSK_KF3CT_ICAM1: BioMAP Diversity Plus: KF3CT Assay for Intercellular Adhesion Molecule 1 (ICAM1) Biomarker Activity (AID 2283067); conditions: primary human keratinocytes with fibroblasts; actives raise or lower the signal
Summary of the method: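 Human keratinocyte–foreskin fibroblast co-culture was treated for 24 h. Cell-surface ICAM-1 was quantified by ELISA, fitted bidirectionally relative to DMSO. Cytotoxicity was checked in parallel cultures by SRB total-protein staining.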

[3] = read-out: Interferon-gamma inducible Protein 10 (IP10), CXCL10 (gene 3627); experiment: BSK_KF3CT_IP10: BioMAP Diversity Plus: KF3CT Assay for Interferon-gamma inducible Protein 10 (IP10) Biomarker Activity (AID 2283068); conditions: primary human keratinocytes with fibroblasts; actives raise or lower the signal
Summary of the method: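 In a primary skin co-culture of keratinocytes and fibroblasts, IP-10 is quantified by ELISA at 24 h after dosing. SRB staining of parallel wells monitors overt toxicity. Curves are fitted both directions against DMSO.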

[4] = BSK_KF3CT_SRB: Viability Assessment in the BioMAP Diversity Plus: KF3CT Assay (AID 2283069); conditions: primary human keratinocytes with fibroblasts;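 note: total protein by sulforhodamine B staining as a cytotoxicity measure; fitted for both signal gain and loss against DMSO baseline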
Summary of the method: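 Human keratinocyte and foreskin fibroblast co-culture exposed to chemical for 24 h. Total protein measured in parallel cultures by 0.1% sulforhodamine B staining after 10% TCA fixation, read at 560 nm; bidirectional fit relative to DMSO.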

[5] = read-out: Interleukin-1 alpha (IL1a), IL1A (gene 3552); experiment: BSK_KF3CT_IL1a: BioMAP Diversity Plus: KF3CT Assay for Interleukin-1 alpha (IL1a) Biomarker Activity (AID 2283070); conditions: primary human keratinocytes with fibroblasts; actives raise or lower the signal
Summary of the method: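 Primary human keratinocyte plus foreskin fibroblast co-culture, dosed and measured at 24 h in 96-well plates. IL-1a level quantified by ELISA; bidirectional fit relative to DMSO.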

[6] = read-out: TIMP metallopeptidase inhibitor 2 (TIMP2), TIMP2 (gene 7077); experiment: BSK_KF3CT_TIMP2: BioMAP Diversity Plus: KF3CT Assay for TIMP metallopeptidase inhibitor 2 (TIMP2) Biomarker Activity (AID 2283071); conditions: primary human keratinocytes with fibroblasts; actives raise or lower the signal
Summary of the method: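 Keratinocyte–fibroblast co-culture, 24 h exposure; TIMP-2 ELISA, DMSO-normalised bidirectional fit. Parallel SRB (0.1%, TCA-fixed, 560 nm) total-protein staining gauges cytotoxicity.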

[7] = read-out: Transforming growth factor beta 1 (TGFb1), TGFB1 (gene 7040); experiment: BSK_KF3CT_TGFb1: BioMAP Diversity Plus: KF3CT Assay for Transforming growth factor beta 1 (TGFb1) Biomarker Activity (AID 2283072); conditions: primary human keratinocytes with fibroblasts; actives raise or lower the signal
Summary of the method: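 Signal changes in either direction, relative to DMSO, define activity here. TGF-b1 is read by ELISA from a human keratinocyte-fibroblast co-culture 24 h post-dose.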

[8] = read-out: C-C motif chemokine 2 (Homo sapiens) (UniProt P13500); experiment: BSK_KF3CT_MCP1: BioMAP Diversity Plus: KF3CT Assay for Monocyte Chemoattractant Protein 1 (MCP1/CCL2) Biomarker Activity (AID 2283073); conditions: primary human keratinocytes with fibroblasts; actives raise or lower the signal
Summary of the method: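 Human keratinocyte–foreskin fibroblast co-culture; MCP-1 measured by ELISA 24 h after dosing. Bidirectional fit vs DMSO; cytotoxicity tracked by SRB total protein in parallel cultures.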

[9] = read-out: Matrix Metallopeptidase 9 (MMP9), MMP9 (gene 4318); experiment: BSK_KF3CT_MMP9: BioMAP Diversity Plus: KF3CT Assay for Matrix Metallopeptidase 9 (MMP9) Biomarker Activity (AID 2283074); conditions: primary human keratinocytes with fibroblasts; actives raise or lower the signal;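 for AC50: MMP9 protein level quantified by ELISA in the co-culture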
Summary of the method: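 Human keratinocyte and foreskin fibroblast co-culture exposed to chemicals for 24 h; MMP9 biomarker measured by ELISA, bidirectional fitting relative to DMSO; cytotoxicity tracked by SRB total protein staining in parallel cultures.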

[10] = read-out: urokinase plasminogen activator (uPA), PLAU (gene 5328); experiment: BSK_KF3CT_uPA: BioMAP Diversity Plus: KF3CT Assay for urokinase plasminogen activator (uPA) Biomarker Activity (AID 2283075); conditions: primary human keratinocytes with fibroblasts; actives raise or lower the signal
Summary of the method: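 Primary human keratinocyte/foreskin fibroblast co-culture exposed to chemical; uPA measured by ELISA at 24 h. Bidirectional fit versus DMSO, with parallel SRB total-protein staining for cytotoxicity.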

[11] = read-out: CD40, CD40 (gene 958); experiment: BSK_LPS_CD40: BioMAP Diversity Plus: LPS Assay for CD40 Biomarker Activity (AID 2283076); conditions: primary human HUVEC with PBMC; actives raise or lower the signal
Summary of the method: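 HUVEC plus PBMC co-culture stimulated with LPS; CD40 quantified by ELISA 24 h after compound dosing. Fitting was bidirectional relative to DMSO. SRB staining of parallel cultures flagged overt cytotoxicity.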

[12] = read-out: E-selectin (Homo sapiens) (UniProt P16581); experiment: BSK_LPS_Eselectin: BioMAP Diversity Plus: LPS Assay for Eselectin Biomarker Activity (AID 2283077); conditions: primary human HUVEC with PBMC; actives raise or lower the signal
Summary of the method: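 Human umbilical vein endothelial cells co-cultured with PBMC under LPS stimulation; cell-surface E-selectin measured by ELISA 24 h after dosing. Change in either direction versus DMSO, with SRB total-protein staining in parallel cultures for cytotoxicity.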

[13] = read-out: Interleukin-8 (IL8), CXCL8 (gene 3576); experiment: BSK_LPS_IL8: BioMAP Diversity Plus: LPS Assay for Interleukin-8 (IL8) Biomarker Activity (AID 2283078); conditions: primary human HUVEC with PBMC; actives raise or lower the signal
Summary of the method: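 Human umbilical vein endothelial cells co-cultured with PBMC, LPS-stimulated, exposed to compound for 24 h. IL-8 quantified by ELISA; fitted in both directions against DMSO, with SRB total-protein staining of parallel cultures for cytotoxicity.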

[14] = BSK_LPS_SRB: Viability Assessment in the BioMAP Diversity Plus: LPS Assay (AID 2283079); conditions: primary human HUVEC with PBMC;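 note: total protein by sulforhodamine B absorbance as a cytotoxicity measure; measured one day after compound addition; fitted in both directions against DMSO so loss or gain of signal counts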
Summary of the method: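 Co-culture of human umbilical vein endothelial cells and PBMC, read 24 h after dosing. Total protein by 0.1% SRB staining after 10% TCA fixation, absorbance at 560 nm; bidirectional fit against DMSO.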

[15] = read-out: Monocyte Chemoattractant Protein-1 (MCP1), CCL2 (gene 6347); experiment: BSK_LPS_MCP1: BioMAP Diversity Plus: LPS Assay for Monocyte Chemoattractant Protein-1 (MCP1) Biomarker Activity (AID 2283081); conditions: primary human HUVEC with PBMC; actives raise or lower the signal;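 for AC50: secreted MCP-1 protein quantified by ELISA in culture supernatant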
Summary of the method: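 Human umbilical vein endothelial cells co-cultured with PBMC, LPS-stimulated; secreted MCP-1 measured by ELISA 24 h after compound addition. Bidirectional curve fitting against DMSO baseline; SRB total-protein staining in parallel cultures for cytotoxicity.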

[16] = BSK_LPS_PGE2: BioMAP Diversity Plus: LPS Assay for Prostaglandin E2 (PGE2) Biomarker Activity (AID 2283082); conditions: primary human HUVEC with PBMC; actives raise or lower the signal
Summary of the method: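 Endpoint derived from bidirectional curve fitting versus DMSO of ELISA-measured PGE2 in LPS-stimulated human primary vascular co-culture (HUVEC with PBMC) harvested at 24 h.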

[17] = read-out: Macrophage colony-stimulating factor (MCSF), CSF1 (gene 1435); experiment: BSK_LPS_MCSF: BioMAP Diversity Plus: LPS Assay for Macrophage colony-stimulating factor (MCSF) Biomarker Activity (AID 2283083); conditions: primary human HUVEC with PBMC; actives raise or lower the signal
Summary of the method: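 HUVEC–PBMC co-culture, M-CSF measured by ELISA 24 h after chemical dosing. Fitted in both directions relative to DMSO as negative control; overt cytotoxicity assessed by SRB total-protein staining in parallel cultures.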

[18] = read-out: Tissue Factor, F3 (gene 2152); experiment: BSK_LPS_TissueFactor: BioMAP Diversity Plus: LPS Assay for Tissue Factor Biomarker Activity (AID 2283084); conditions: primary human HUVEC with PBMC; actives raise or lower the signal
Summary of the method: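 Human umbilical vein endothelial cells co-cultured with PBMC were dosed with compound. Cell-surface CD142 was measured by ELISA 24 h later. Activity was fitted bidirectionally against DMSO, with SRB total-protein staining in parallel cultures for cytotoxicity.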

[19] = read-out: Tumor necrosis factor (Homo sapiens) (UniProt P01375); experiment: BSK_LPS_TNFa: BioMAP Diversity Plus: LPS Assay for Tumour Necrosis Factor alpha (TNFa) Biomarker Activity (AID 2283085); conditions: primary human HUVEC with PBMC; actives raise or lower the signal;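 for AC50: TNFa protein level quantified by ELISA in the co-culture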
Summary of the method: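 Primary human vascular co-culture of HUVEC and PBMC; TNFa ELISA 24 h after treatment, analysed as increase or decrease relative to DMSO control.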

[20] = read-out: Interleukin-1 alpha (IL1a), IL1A (gene 3552); experiment: BSK_LPS_IL1a: BioMAP Diversity Plus: LPS Assay for Interleukin-1 alpha (IL1a) Biomarker Activity (AID 2283080); conditions: primary human HUVEC with PBMC; actives raise or lower the signal
Summary of the method: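 Human umbilical vein endothelial cells co-cultured with PBMC and stimulated with LPS; IL-1a measured by ELISA 24 h after dosing. Bidirectional fitting against DMSO; cytotoxicity checked by SRB staining in parallel cultures.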

Measured: AC50

Chain of E-selectin (Homo sapiens) (P16581 whole entry, looked up): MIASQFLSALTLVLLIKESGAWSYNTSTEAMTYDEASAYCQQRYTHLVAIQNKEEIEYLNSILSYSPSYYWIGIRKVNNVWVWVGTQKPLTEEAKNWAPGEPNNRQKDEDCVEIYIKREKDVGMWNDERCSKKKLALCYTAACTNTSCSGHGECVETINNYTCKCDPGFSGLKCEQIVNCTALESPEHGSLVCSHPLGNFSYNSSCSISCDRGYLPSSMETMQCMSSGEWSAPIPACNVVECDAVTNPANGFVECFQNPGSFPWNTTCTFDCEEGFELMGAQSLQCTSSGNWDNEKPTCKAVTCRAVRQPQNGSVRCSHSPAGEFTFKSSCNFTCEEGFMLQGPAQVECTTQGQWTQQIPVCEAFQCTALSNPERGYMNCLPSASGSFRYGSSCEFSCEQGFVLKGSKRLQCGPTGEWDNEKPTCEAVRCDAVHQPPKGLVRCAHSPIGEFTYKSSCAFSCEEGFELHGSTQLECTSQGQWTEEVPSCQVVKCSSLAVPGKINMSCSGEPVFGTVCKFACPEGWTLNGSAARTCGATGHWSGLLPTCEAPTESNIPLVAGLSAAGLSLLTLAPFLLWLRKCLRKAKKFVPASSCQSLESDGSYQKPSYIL
Chain of Tumor necrosis factor (Homo sapiens) (P01375 whole entry, looked up): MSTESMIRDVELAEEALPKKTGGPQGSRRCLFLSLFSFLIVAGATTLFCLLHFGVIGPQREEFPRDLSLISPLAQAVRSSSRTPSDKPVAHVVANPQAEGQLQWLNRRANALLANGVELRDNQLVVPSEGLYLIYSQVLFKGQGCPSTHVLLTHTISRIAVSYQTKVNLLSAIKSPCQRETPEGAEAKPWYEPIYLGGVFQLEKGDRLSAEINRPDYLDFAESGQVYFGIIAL

CCCCCCCCCCCCCCCO
inactive: [1] | [2] | [3] | [4] | [5] | [6] | [7] | [8] | [9] | [10] | [12] | [15] | [16] | [18]
active: [11] 33.6 µM | [13] 31.1 µM | [14] 31.7 µM | [17] 31 µM | [19] 3.97 µM

O=C(O)CC(O)C(=O)O (stereo unspecified)
inactive: [1] | [2] | [3] | [4] | [5] | [6] | [7] | [8] | [9] | [10] | [11] | [12] | [13] | [14] | [20] | [15] | [16] | [17] | [18] | [19]

C1=CCCC=CCCC=CCC1
inactive: [1] | [2] | [3] | [4] | [5] | [6] | [7] | [8] | [9] | [10] | [11] | [12] | [13] | [14] | [15] | [17] | [18] | [19]

O=C1CCCCCN1
inactive: [1] | [2] | [3] | [4] | [5] | [6] | [7] | [8] | [9] | [10] | [11] | [12] | [13] | [14] | [15] | [16] | [17] | [18] | [19]

CC(C)=CCCC(C)=CC=O
inactive: [1] | [2] | [3] | [4] | [5] | [6] | [7] | [8] | [9] | [10] | [11] | [12] | [13] | [14] | [15] | [16] | [17] | [18] | [19]

CC(=O)c1ccc2c(c1)[C@H](NC(=O)c1ccc(F)cc1)[C@@H](O)C(C)(C)O2
inactive: [1] | [2] | [3] | [4] | [5] | [6] | [7] | [8] | [9] | [10] | [11] | [12] | [13] | [14] | [20] | [15] | [17] | [18] | [19]

O=C(CCCCCCCCc1cccnc1)N1CCC(C=C(c2ccccc2)c2ccccc2)CC1
active: [1] 5.88 µM | [2] 16.6 µM | [3] 15.5 µM | [4] 14.7 µM | [5] 16.9 µM | [6] 10.8 µM | [7] 10.1 µM | [8] 16.9 µM | [9] 7.47 µM | [10] 15.7 µM | [11] 8.31 µM | [12] 14.4 µM | [13] 12 µM | [14] 11.7 µM | [20] 9.81 µM | [15] 10.1 µM | [17] 11.4 µM | [18] 14.6 µM

CCNc1ccccc1
inactive: [1] | [2] | [3] | [4] | [5] | [6] | [7] | [8] | [9] | [10] | [11] | [12] | [13] | [14] | [20] | [15] | [16] | [17] | [18] | [19]

Cc1[nH]cnc1C[C@H]1CCc2c(C)c3ccccc3n2C1=O
inactive: [1] | [2] | [3] | [4] | [5] | [6] | [7] | [8] | [9] | [10] | [12] | [18]
active: [11] 27.8 µM | [13] 24.3 µM | [14] 26.2 µM | [15] 27 µM | [17] 29.2 µM | [19] 25.7 µM

CCOCCOCCOCCO
inactive: [1] | [2] | [3] | [4] | [5] | [6] | [7] | [8] | [9] | [10] | [11] | [12] | [13] | [14] | [20] | [15] | [17] | [18] | [19]

COC(=O)c1c(Cl)c(Cl)c(C(=O)OC)c(Cl)c1Cl
active: [11] 11.4 µM | [17] 20 µM
inactive: [1] | [2] | [3] | [4] | [5] | [6] | [7] | [8] | [9] | [10] | [12] | [13] | [14] | [20] | [15] | [18] | [19]

Cc1ccc(S(=O)(=O)O)cc1C
inactive: [1] | [2] | [3] | [4] | [5] | [6] | [7] | [8] | [9] | [10] | [11] | [12] | [13] | [14] | [15] | [17] | [18] | [19]
